About 27,000 (9.3%) of roughly 290,000 compounds were called active. The entries come from a sample that favours actives as a whole. Values without a mark were called inactive. Cut-off read from the data, not from the text of the source: active = inhibition mostly above about 28% (no sharp cut-off); inactive = mostly below about 43%.
Experiment: A qHTS for Small Molecule Inhibitors of Shiga Toxin; note: 0% is about no effect
Details: Vero cells, Shiga toxin protein synthesis inhibition reporter; at 38.7 µM, active compounds read high

| Compound | inhibition |
| --- | --- |
| COc1ccccc1C1/C(=C(/O)c2ccc(C)cc2)C(=O)C(=O)N1Cc1ccco1 (stereo not drawn) | -8.56% |
| Brc1ccccc1/C=N/Nc1nc2ccccc2o1 | 68.5% (active) |
| O=C(NC1CCCC1)C(c1ccco1)N(C(=O)c1csnn1)c1ccccc1 (stereo not drawn) | -6.47% |
| Cc1ccc(CSc2nc(-c3ccccc3)c(C#N)c(=O)[nH]2)cc1 | 22.6% |
| COc1cccc(NC(=O)NCCN2CCCCC2)c1 | 17.6% |
| O=C(O)/C=C\C(=O)Nc1ccc(OCc2ccccc2)cc1 | 43% |
| CN(C)CCN(C(=O)C1=COCCO1)c1nc2ccc(Cl)cc2s1 | 128% (active) |
| Cc1ccc(CCNC(=O)c2ccc3nc4ccccc4c(=O)n3c2)cc1 | 5.74% |
| Cc1ccc(CSc2nnc(-c3cnccn3)n2C)cc1 | 36.7% |
| O=C(NNC(=O)c1cccnc1)Nc1ccccc1 | 2.5% |
| CC(C)CC(=O)N1CCN(Cc2ccccc2Br)CC1 | 15.6% |
| Cc1cc(O)cc(O)c1C(=O)Cc1cnn(-c2ccccc2)c1 | 52.3% |
| CCC(=O)Nc1ccc2nn(-c3ccc(F)cc3)nc2c1 | 74.1% (active) |
| O=C(O)CCCN1C(=O)C2C3c4ccccc4C(c4ccccc43)[C@@H]2C1=O (stereo partly drawn) | -10.8% |
| CCC(C)(C)C1CCC(=NNC(=O)c2ccc(Br)o2)CC1 (stereo not drawn) | 123% (active) |
| CCCCCC(=O)Nc1ccc(-c2cn3cccnc3n2)cc1 | 64.5% |
| COC(=O)c1c(C)[nH]c(C(=O)NCCc2ccc(S(N)(=O)=O)cc2)c1C | 2.99% |
| COc1cc(/C=C2\CCCc3c2nc2ccccc2c3C(=O)O)cc(Cl)c1O | -3.8% |
| O=C(Nc1ccn(Cc2ccccc2F)n1)c1ccc(COc2ccc(Cl)cc2Cl)o1 | 21.8% |
| O=C(Nc1ccc(F)cc1)C1CCCN(S(=O)(=O)c2ccc(-n3cnnn3)cc2)C1 (stereo not drawn) | -10.1% |
| COc1cccc(C(=O)NNC(=O)/C=C/c2ccccc2)c1 | -15.7% |

| Compound | inhibition |
| --- | --- |
| Cc1[nH]c(C)c(S(=O)(=O)N2CCC(C)CC2)c1C(=O)N1CCCC1 | -4.27% |
| O=C(COC(=O)C1CCCCC1)Nc1ccc([N+](=O)[O-])cc1 | 30.9% |
| COc1ccc(CC(=O)NC(C)CCc2ccccc2)cc1 (stereo not drawn) | -4.86% |
| Cc1ccccc1CN(c1ccc(C(=O)NCC2CCCO2)cc1)S(C)(=O)=O (stereo not drawn) | -12.3% |
| CC(=O)Nc1ccc(N2C(=O)C3C4C=CC(CC4)C3C2=O)cc1 (stereo not drawn) | 11.7% |
| Cc1nc2ccccc2n1CC(O)c1ccccc1 (stereo not drawn) | -2.2% |
| O=c1[nH]n(-c2ccc([N+](=O)[O-])cc2)c(=O)c2ccccc12 | -17% |
| O=C(NCc1ccco1)/C(=C\c1cccc([N+](=O)[O-])c1)NC(=O)c1ccco1 | 2.57% |
| CC1(C)CCSC(/C=C/c2ccccc2)=N1 | 52.2% (active) |
| CSc1nccc(NC(=O)c2ccc(C(C)(C)C)cc2)n1 | 71.6% (active) |
| Cc1ccc(C)c(N2CCN(S(=O)(=O)c3c(C)[nH]c(C)c3C(=O)N3CCCC3)CC2)c1 | 3.26% |
| CCOC(=O)c1c(-c2ccccc2)oc2cc(Br)c(O)c(C=O)c12 | 3% |
| CN(CCc1ccccn1)C(=O)c1ccc(OC2CCN(CCc3ccccc3)CC2)cc1 | 24.5% |
| O=C(Nc1c2c(nc3ccccc13)CCCC2)c1ccccc1Br | 13.1% |
| O=C(Nc1nc2ccc([N+](=O)[O-])cc2s1)c1ccc(S(=O)(=O)N2CCCc3ccccc32)cc1 | -9.77% |
| Cc1ccc(-c2nnc(-c3ccc(NC(=O)c4cccs4)cc3)o2)cc1 | -3.6% |
| CC(NC(=O)COc1ccc(-c2ccccc2)cc1)C1CCCO1 (stereo not drawn) | 12% |
| Cc1ccc(Nc2nc(-c3ccc(O)cc3O)cs2)nc1 | 67.2% (active) |
| COc1ccccc1OCCOc1ccc(/C=N/n2cnnc2)cc1 | -21.9% |
| Cc1ccc(C)c(S(=O)(=O)N2CCN(C(=O)Nc3ccccc3)CC2)c1 | 17.4% |
| Cc1ccc(NS(=O)(=O)c2ccc(-c3ccc(=O)[nH]n3)o2)c(C)c1 | -12.5% |

| Compound | inhibition |
| --- | --- |
| COc1ccc(Nc2ccc([N+](=O)[O-])cn2)cn1 | 25.8% |
| O=C(Nn1cnnc1)c1cc(Cl)ccc1Cl | 7.38% |
| C#CC(CCN1CCCCC1)(OC)c1ccccc1 (stereo not drawn) | -17.9% |
| CCOC(=O)c1cc(S(=O)(=O)NCCc2ccc(OC)c(OC)c2)cn1C | -9.15% |
| c1ccc(CN2CCC(N=C3NN=C(c4ccc5c(c4)OCCO5)CS3)CC2)cc1 | 116% (active) |
| COc1ccc(C(=O)NC2CCN(C(=S)NCCc3ccccc3)CC2)cc1 | 2.57% |
| COc1ccccc1NC(=O)CN(c1ccccc1OC)S(=O)(=O)c1ccccc1 | -1.35% |
| Cc1ccc(CN(CC(=O)NC2CCCCC2)C(=O)c2csnn2)cc1 | -2.02% |
| C/C(=N\Nc1cccc(C(=O)O)c1)c1ccc2c(c1)Nc1ccccc1S2 | 77.7% (active) |
| COc1ccc(S(=O)(=O)NCC(=O)NC2CC2)cc1OC | -5.35% |
| Cc1cccn2c(=O)c(/C=C(\C#N)C(N)=O)c(N3CCCCCC3)nc12 | -3.79% |
| O=C(Nc1nnc(-c2ccc(F)cc2)s1)c1c(F)cccc1Cl | 3.43% |
| O=C(COC(=O)c1cccs1)Nc1ccccc1Cl | 36.9% (active) |
| Cc1cccc(CSc2ccc(-c3cccs3)nn2)c1 | 36.9% (active) |
| CN(C)c1ccc(-n2cccc2/C=N/n2cnnc2)cc1 | 61% (active) |
| COc1ccc(NC(=O)c2cccc(NC(=O)c3ccco3)c2)c(OC)c1 | 7.82% |
| CC(C)(C)c1ccc(/C=C/C(=O)Nc2ncccn2)cc1 | -4.53% (active) |
| C[C@H]1CCC[C@@]2(C)CCCC[C@]12O | 12.1% |
| COc1ccc(CCOC(=O)CNC(=O)c2ccc(Cl)cc2Cl)cc1 | 7.31% |
| CC(C)(C)NS(=O)(=O)c1ccc(NC(=O)NC2CCCCC2)cc1 | 56.6% |
| CCn1ccnc1CNC(=O)CC1C(=O)NCCN1CCCc1ccccc1 (stereo not drawn) | 12.9% |

From PubChem BioAssay AID2315 (National Center for Advancing Translational Sciences (NCATS), 2010)
